Laboratory results from the supplement of paper PMC13380429.
Unmarked numbers belong to inactive results.

System: Vero E6 infected with SARS-CoV-2
Test: inhibition of SARS-CoV-2 cytopathic effect; higher = more antiviral protection, active = above 15
Conditions: 48 h

SMILES | inhibition of SARS-CoV-2 cytopathic effect (1 nM) [%] | inhibition of SARS-CoV-2 cytopathic effect (8.33 nM) [%] | inhibition of SARS-CoV-2 cytopathic effect (100 nM) [%] | inhibition of SARS-CoV-2 cytopathic effect (833.33 nM) [%] | inhibition of SARS-CoV-2 cytopathic effect (10000 nM)
CN1CCN(c2cc(-c3ccccc3)nc(N)n2)CC1 | 2.02 | 3.76 | 2.45 | 4.99 | 2.49%
COc1c(C)c2c(c(O)c1C/C=C(\C)CCC(=O)OCCN1CCOCC1)C(=O)OC2 [mycophenolate-mofetil] | -1.57 | 0.08 | 0.94 | -5.7 | 16.8% (active)
COc1ccc(Cl)cc1C(=O)NCCc1ccc(C(=O)O)cc1 [meglitinide] | 2.2 | 0.5 | 1.3 | 0.11 | 1.33%
CCC1(CC)C(=O)NC(=O)N(C)C1=O [metharbital] | 0.2 | 2.59 | 1.14 | 0.78 | 2.66%
O=C(N/N=C/c1ccc(O)c(O)c1)c1cc2ccccc2cc1O [dynasore] | -1.99 | 1.05 | -1.82 | -0.26 | 0.04%
NC(=O)OCC(COC(N)=O)c1ccccc1 [felbamate] | 1.11 | 3.53 | -0.7 | 1.06 | 0.03%
O=C(O)c1ccc(-n2nc(-c3ccccc3O)nc2-c2ccccc2O)cc1 [deferasirox] | -0.67 | -4.22 | -1.32 | -1.58 | 0.43%
O=C(O)c1cc(O)c2c(Cl)cc(Cl)cc2n1 [5,7-dichlorokynurenic-acid] | 1.65 | -2.54 | -2.79 | 0.55 | -0.44%
OCc1ccccc1O [salicyl-alcohol] | -0.86 | -1.41 | 0.06 | 4.76 | 0.29%
CCn1cc(C(=O)O)c(=O)c2cc(F)c(N3CCN(C)CC3)cc21 [pefloxacin] | 2.27 | -0.13 | 2.84 | -0.06 | 1.98%
C[C@H]1O[C@@H](O[C@H]2CC[C@@]3(C)[C@H](CC[C@@H]4[C@@H]3C[C@@H](O)[C@]3(C)[C@@H](C5=CC(=O)OC5)CC[C@]43O)C2)C[C@H](O)[C@@H]1O[C@H]1C[C@H](O)[C@H](O[C@H]2C[C@H](O)[C@H](O[C@@H]3O[C@H](CO)[C@@H](O)[C@H](O)[C@H]3O)[C@@H](C)O2)[C@@H](C)O1 [deslanoside] | -1.34 | -4.74 | -14.1 | -18.9 | -20.6%
CC(C)[C@H](O)C(=O)N[C@@H](C)C(=O)N[C@@H]1C(=O)N(C)CCc2ccccc21 [semagacestat] | -0.47 | 3.54 | -1.88 | -1.76 | -3.08%
CCOC(=S)SSC(=S)OCC [dixanthogen] | -1.96 | -1.61 | -1.47 | -0.83 | 1.23%
CN(C)CCC(c1ccccc1)c1ccccn1 (stereo not given) [pheniramine] | -0.78 | 3.08 | 0.29 | 2.25 | -0.28%
CN(C)CCOC(=O)C(c1ccccc1)C1(O)CCCC1 (stereo not given) [cyclopentolate] | -1.73 | 1.59 | -2.5 | -0.18 | -1.17%
Cc1ccc2c(-c3ccccc3)nc(=O)n(C(C)C)c2c1 [proquazone] | 0.68 | 0.21 | -1.31 | -2.03 | -0.55%
O=[N+]([O-])c1cccc2c(Br)n[nH]c12 [3-bromo-7-nitroindazole] | 0.35 | 2.23 | 0.07 | -3.48 | -0.25%
CCn1cc(C(=O)O)c(=O)c2cnc(N3CCNCC3)nc21 [pipemidic-acid] | 0.65 | 2.63 | 1.17 | -0.86 | 1.68%
CC1(C)O[C@H]2CC(=O)OC[C@]23[C@H]2CC[C@@]4(C)[C@H](c5ccoc5)OC(=O)[C@H]5O[C@]54[C@]2(C)C(=O)C[C@@H]13 [limonin] | -0.51 | -0.42 | -2.25 | -1.69 | -2.49%
O=C(c1ccc(C(=O)N2CCC(N3CCCC3)CC2)c(Nc2ccccc2)c1)N1CCC(N2CCCC2)CC1 | 0.43 | -1.56 | 0.31 | -4.9 | -1.44%

SMILES | inhibition of SARS-CoV-2 cytopathic effect (1 nM) [%] | inhibition of SARS-CoV-2 cytopathic effect (8.33 nM) [%] | inhibition of SARS-CoV-2 cytopathic effect (100 nM) [%] | inhibition of SARS-CoV-2 cytopathic effect (833.33 nM) [%] | inhibition of SARS-CoV-2 cytopathic effect (10000 nM)
CC(=O)NCCc1c(Cc2ccccc2)[nH]c2ccccc12 [luzindole] | 5.27 | 4.35 | 1.82 | 3.18 | 3.21%
O=C1NC(=O)C(c2ccccc2[N+](=O)[O-])=C1Nc1ccc(O)c(Cl)c1 | -2.14 | -1.36 | -2.09 | 1.29 | 6.31%
NCCCC[C@H](NC(=O)[C@@H](Cc1cc(Br)c(O)c(Br)c1)NC(=O)N1CCC(N2Cc3ccccc3NC2=O)CC1)C(=O)N1CCN(c2ccncc2)CC1 | 0.88 | 0.87 | 2.08 | -1.34 | 0.72%
O=C(Nc1ccc(O)cc1)c1ccccc1O [N-salicoylaminophenol] | 1.23 | 2.05 | 1.76 | 2.47 | 4.87%
C[n+]1c2cc(N)ccc2cc2ccc(N)cc21.Nc1ccc2cc3ccc(N)cc3nc2c1 [acriflavine] | 2.32 | 1.62 | 1.04 | -1.18 | -12.9%
N#CC[C@@H](C1CCCC1)n1cc(-c2ncnc3[nH]ccc23)cn1 [ruxolitinib-(S)] | -2.23 | -0.87 | -1.21 | 0.43 | -3.24%
COC(=O)C1=C(C#N)NC(C)=C(C(=O)OC(C)C)C1c1cccc([N+](=O)[O-])c1 (stereo not given) [nilvadipine] | -1.91 | -2.45 | 0.29 | 5.15 | 3.78%
CC1(C)CNc2cc(NC(=O)c3cccnc3NCc3ccncc3)ccc21 [motesanib] | -2.26 | -1.53 | -1.67 | 1.7 | 1.82%
O=C(Nc1ccccc1)N[C@H]1C[C@H](C(=O)O)Nc2cc(Cl)cc(Cl)c21 | -0.64 | -2.48 | 0.61 | -0.05 | 0.62%
CC(=O)/N=c1/sc(S(N)(=O)=O)nn1C [methazolamide] | 2.05 | 1.62 | -1.26 | -0.76 | 1.82%
CCCCCCCCCCCCCCOC(=O)c1cccnc1 [myristyl-nicotinate] | 0.94 | 2.86 | 0.68 | 1.76 | 1.2%
O=c1ccc2ccccc2o1 [coumarin] | -0.97 | -0.94 | -1.66 | 1.9 | -0.9%
CN(C(=O)c1c(O)c2ccccc2n(C)c1=O)c1ccccc1 [roquinimex] | -4.01 | 0.29 | 2.85 | -0.21 | 0%
Nc1nnc(-c2cccc(Cl)c2Cl)c(N)n1 [lamotrigine] | -2.3 | -2.08 | -1.73 | -0.07 | 0.08%
NCCCCN(Cc1nc2ccccc2[nH]1)[C@H]1CCCc2cccnc21 | -0.42 | -1.96 | 0.37 | -1.81 | 0.08%
Cc1ccc(C(=O)N(CCCN)[C@@H](c2nc3cc(Cl)ccc3c(=O)n2Cc2ccccc2)C(C)C)cc1 [ispinesib] | 0.51 | -1.24 | -2 | -2.99 | -4.72%
CCCn1cnc2c1c(=O)n(CCCCC(C)=O)c(=O)n2C [propentofylline] | 0.84 | 2.46 | 1.32 | 2.05 | 0.29%
COC(=O)c1cc(OC)c2c(c1-c1c(CO)cc(OC)c3c1OCO3)OCO2 [bicyclol] | -2.07 | 1.38 | -0.88 | -0.4 | -3.03%
COc1cc2ncnc(Nc3cccc(Cl)c3F)c2cc1OC(=O)N1CCN(C)C[C@H]1C | 1.89 | 2.48 | -1.03 | -2.96 | -9.49%
